# Assay outcomes deposited in PubChem BioAssay by National Center for Advancing Translational Sciences (NCATS).
# TexasRed fluor – alters Texas Red total fluorescence, flagging assay interference; TRb/SRC2 Texas Red total fluorescence interference; Potency, µM (titrated, usually from 106 µM), inactives show top-dose fluorescence change, negative = quenching; actives 0.29% (n = 280,000); active = well fitted curve in either direction with a large enough effect; inconclusive = small, poorly fitted or top-dose-only effect
#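 Human TRβ ligand-binding domain (0.6 uM) and Texas Red SRC2 peptide (20 nM) in Tris buffer with 1 uM T3 and 5% DMSO were incubated with pinned compound for 5 hr at ambient temperature. Total fluorescence was computed as S + 2P (555/632 nm).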
# TRb SRC2 PPI – inhibitors of human thyroid hormone receptor beta-SRC2 interaction. TRbeta-SRC2 peptide binding, fluorescence polarization; receptor liganded with 1 µM T3. actives 0.065% (n = 280,000). Potency, µM (titrated, usually from 106 µM), for inactives: at the highest dose activity change, negative = inhibition, usual class: inhibitors. AID 1469. P10828;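 note: plate controls were bound peptide for no effect and peptide without receptor for full effect; nearly all actives have a fitted effect of over 50% in size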
# Target sequence (P10828 whole entry, looked up): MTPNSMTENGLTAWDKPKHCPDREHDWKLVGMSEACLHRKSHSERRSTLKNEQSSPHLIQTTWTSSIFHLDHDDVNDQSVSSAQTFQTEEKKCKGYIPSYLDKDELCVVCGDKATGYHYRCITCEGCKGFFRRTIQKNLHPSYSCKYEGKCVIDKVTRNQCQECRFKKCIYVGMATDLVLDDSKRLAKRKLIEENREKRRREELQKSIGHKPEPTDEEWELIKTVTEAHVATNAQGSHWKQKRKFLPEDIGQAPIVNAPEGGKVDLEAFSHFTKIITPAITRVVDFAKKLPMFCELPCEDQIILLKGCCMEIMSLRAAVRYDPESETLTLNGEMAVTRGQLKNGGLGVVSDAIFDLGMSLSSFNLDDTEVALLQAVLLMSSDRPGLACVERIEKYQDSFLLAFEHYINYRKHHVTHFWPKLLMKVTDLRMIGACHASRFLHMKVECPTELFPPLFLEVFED
#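 Human TRb LBD (0.6 uM) plus Texas Red-labeled SRC2 peptide (20 nM), 1uM T3, 5% DMSO, 5 hr at ambient temperature. Decreased polarization (555/632 nm) flags inhibition; data normalized to free and bound peptide controls.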
# Tau fibril ThT – blocks human tau fibril formation measured by thioflavin T; recombinant tau K18 P301L, heparin-induced fibrillization, ThT fluorescence; Potency, µM (doses to about 57.4 µM), for the others: at the top dose activity, negative = inhibition, most hits filed as inhibitors; actives 2.1% (n = 270,000); note: nearly all actives have a fitted effect of over 55% in size
# Target sequence (P10636 561-689 P618L limits assumed): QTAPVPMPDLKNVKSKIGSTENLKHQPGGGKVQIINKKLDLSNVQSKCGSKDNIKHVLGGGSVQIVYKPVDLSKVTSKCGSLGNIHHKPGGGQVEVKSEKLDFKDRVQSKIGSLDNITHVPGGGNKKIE
#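 Heparin-induced fibrillization of the P301L-mutant K18 repeat-domain fragment of human tau was followed by ThT binding in quantitative high-throughput format.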
# Tau FP inhib – tau fibrillization inhibition (FP) | P10636 | K18 P301L tau heparin fibrillization, Alexa594 FP, 6 h | Potency, µM (top dose mostly 57.7 µM), for the others: at the top dose activity, negative = inhibition, actives largely listed as inhibitors | actives 0.39% (n = 280,000); note: nearly all actives have a fitted effect of over 55% in size
#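 Recombinant K18 P301L […], labeled with Alexa 594 at 0.24 uM over 15 uM unlabeled; heparin inducer 20 uM final; 37 C, 6 hr; FP endpoint.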
# Tau fluor counter – counter-screen for tau fibril formation inhibitors. actives 0.93% (n = 280,000). Potency, µM (top dose mostly 57.7 µM), inactives show at the top dose activity change, negative = decrease. tau K18 P301L Alexa594 fluorescence, heparin fibrillization; note: nearly all actives have a fitted effect of over 55% in size
#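 Human tau K18 P301L (15 uM unlabeled, 0.24 uM Alexa 594-labeled) in 100 mM sodium acetate pH 7 with 20 uM heparin, 6 hr at 37 C. ThT 30 uM added, 1 hr ambient; Alexa 594 FP and total fluorescence read at 555/632 nm.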
# GoLoco inh red – blocks human Gai1 binding to RGS12 GoLoco peptide, red readout. Potency, µM (highest dose often 61.6 µM), for inactives: at the top dose activity, negative = inhibition, hits mostly inhibitors. Gai1:RGS12 GoLoco peptide FP, rhodamine, 10 min. actives 0.44% (n = 230,000). P63096; active = well fitted inhibition curve with a large enough effect, not every such curve was filed as active; inactive = no such curve, though single readings can be large or run the other way; note: nearly all actives have a fitted effect of over 30% in size
# Active calls of the source: *; ? = inconclusive; . = no result given; ! = a repeat was not active; [ ] = remark or other dose. Most compounds without a hit are left out; they make up all but 3.2% or so of the library. Unless noted, calls come from the whole dose curve; as a rule, active = well fitted curve in the direction sought with a large enough effect; inconclusive = small, poorly fitted or top-dose-only effect, or another doubt; inactive = no such curve, though single readings can be large; an effect the other way counts as inactive or inconclusive. Unless noted, % is set by controls: 0 for no effect and ±100 for the full control effect; potency is the fitted concentration of half-maximal effect.
SMILES,TexasRed fluor,TRb SRC2 PPI,Tau fibril ThT,Tau FP inhib,Tau fluor counter,GoLoco inh red
COc1ccc(-c2nc3ccc([N+](=O)[O-])cc3[nH]2)cc1,-1.0%,6.3%,11.2µM*,-2.8%,?,15.2%
COC(=O)C(NS(=O)(=O)c1ccc(C)cc1)c1ccccc1 (stereo unspecified),2.0%,-5.0%,-4.4%,-5.7%,-3.6%,2.7%
Cc1ccc(C)c(CSc2nc3ccncc3n2CC(=O)Nc2ccc(C)c(C)c2)c1,-1.6%,2.1%,-9.1%,-15.4%,?,12.7%
CC[C@H](C)[C@H](N)C(=O)N[C@@H](CCCNC(=N)N)C(=O)N[C@@H](CCC(N)=O)C(=O)NCC(=O)N1CCC[C@H]1C(=O)N[C@@H](CCCCN)C(=O)N[C@@H](CCC(=O)O)C(=O)N1CCC[C@H]1C(=O)N[C@@H](Cc1ccccc1)C(=O)N[C@@H](CCCNC(=N)N)C(=O)N[C@@H](CC(=O)O)C(=O)N[C@@H](Cc1ccc(O)cc1)C(=O)N[C@H](C(=O)N[C@@H](CC(=O)O)C(=O)N[C@@H](CCCNC(=N)N)C(=O)N[C@@H](Cc1ccccc1)C(=O)N[C@@H](Cc1ccc(O)cc1)C(=O)N[C@@H](CCCCN)C(=O)N[C@H](C(=O)N[C@@H](CC(C)C)C(=O)O)[C@@H](C)O)C(C)C,-6.4%,-5.6%,.,.,.,.
CC(C)c1ccc(C2Sc3ccccc3NC3=C2C(=O)c2ccccc23)cc1 (stereo unspecified),-5.0%,12.3%,?,?,?,.
CC1CCc2noc(NC(=O)c3ccccc3[N+](=O)[O-])c2C1 (stereo unspecified),22387µM*[quencher],-9.6%,?,-0.8%,?,.
CC(C)c1onc(-c2c(Cl)cccc2Cl)c1COc1ccc(/C=C/c2cccc(C(=O)O)c2)c(Cl)c1,-5.7%,?,.,.,.,.
COC(=O)NC(c1ccccc1)c1c[nH]c2ccccc12 (stereo unspecified),1.1%,8.5%,-5.8%,-17.5%,-14.8%,6.5%
COc1ccc(C(CCN2CCOCC2)c2c(O)cc(OC)cc2OC)cc1 (stereo unspecified),-3.0%,7.9%,6.3%,-0.9%,6.3%,5.5%
CCSC1=C(C#N)C(c2ccc(OC)c(OC)c2)CC(=O)N1 (stereo unspecified),-3.0%,-2.2%,-9.6%,-1.2%,-6.1%,8.0%
Cc1cc(C)cc(O)c1,-2.4%,-1.0%,.,.,.,9.1%
COC(=O)N[C@@H](c1cccc(C)c1)C(C(C)=O)C(=O)OC (stereo partly specified),-3.7%,7.0%,-9.8%,-4.6%,-9.8%,3.2%
COc1ccc(/C=C/C(=O)O)cc1,44.7µM*![fluorescent],25.1µM*!,5.7%,3.4%,5.5%,9.6%
Cc1c(C(=O)O)cccc1-n1c(C)cc(/C=N/Nc2ccc([N+](=O)[O-])cn2)c1C,-6.6%,-1.1%,12.6µM*,4.6%,?,24.0%
Cc1cc(N2CCN(C)CC2)nc2ccc(NC(=O)Nc3ccccc3Br)cc12,-3.1%,1.4%,12.6µM*,?,12.6µM*[quencher],.
O=C(NC1CCCCC1)c1ccc2c(c1)N(Cc1ccc(F)cc1)C(=O)c1ccccc1S2(=O)=O,?,-26.0%,?,-14.6%,?,.
N#Cc1ccccc1-c1cncnc1NCc1cccnc1,?,6.7%,-14.4%,-15.5%,-27.4%,-2.3%
COc1ccc(/C=C/C(=O)c2cc(O)ccc2O)cc1,-4.9%,7.1%,14.1µM*,?,14.1µM*[quencher],-3.4%
CCOC(=O)c1c(NC(=O)CSc2c[nH]c3ccccc23)sc2c1CCC2,-1.4%,4.6%,-6.8%,?,10µM*[quencher],2.7%
NS(=O)(=O)c1ccc(NC(=O)COC(=O)c2cn(-c3ccccc3)nc2-c2ccc(F)cc2)cc1,0.9%,-6.2%,-0.2%,12.6µM*,?,8.8%
CCOc1ccc(CNC(=O)c2ccc3c(c2)sc2nc(-c4ccc(OC)cc4)cn23)cc1,39.8µM*[quencher],-0.1%,-15.0%,1.5%,-19.7%,.
O=C(c1ccc(N2CCCCC2)c([N+](=O)[O-])c1)N1CCN(c2ccccn2)CC1,1.4%,0.6%,?,8.2%,-7.1%,-2.4%
CC(=O)Oc1cc(OC(C)=O)c2c(=O)cc(-c3ccc(OC(C)=O)c(OC(C)=O)c3)oc2c1,-7.1%,-5.1%,?,?,?,2.4%
COc1ccc(N(C)C(=O)c2cc(S(=O)(=O)N3CCc4ccccc43)cn2C)c(OC)c1,0.0158µM*[quencher],-19.7%,-13.6%,13.3%,?,.
CCN(CC)COC(=S)S,.,.,.,.,.,-7.9%[14.2 µM]
SMILES,TexasRed fluor,TRb SRC2 PPI,Tau fibril ThT,Tau FP inhib,Tau fluor counter,GoLoco inh red
O=Nc1c(O)[nH]c2ccccc12.[Cu].[O-]/N=C1/C(=[OH+])Nc2ccccc21,.,.,.,.,.,0.4%[14.2 µM]
CCOC(=O)CC1=CC(C)(CC(=O)OCC)C(C#N)(C#N)C(N)=C1C#N (stereo unspecified),-1.8%,11.0%,28.2µM*,?,-25.8%,6.2%
C/C=C/C1=CC2=CC(=O)C(C)(OC(=O)c3c(C)cc(O)cc3O)C(=O)C2=CO1 (stereo unspecified),0.5%,2.6%,?,-14.6%,-21.7%,6.0%
[O-]/[N+](=C/c1ccc(F)cc1)c1ccc(Cl)cc1,-0.7%,-0.6%,31.6µM*,?,-24.2%,9.0%
COCCN1CCc2[nH]c(=S)[nH]c(=O)c2C1,-37.6%,0.0%,-8.5%,0.8%,-6.2%,-11.5%
COc1ccc(C2CC(=O)N3CN(C4CCCCC4)CSC3=C2C#N)cc1 (stereo unspecified),-1.0%,3.2%,17.8µM*,?,-19.2%,.
COc1ccc(N2CSC3=C(C#N)C(c4ccc(OC)c(OC)c4)CC(=O)N3C2)c(OC)c1 (stereo unspecified),1.6%,1.2%,7.94µM*,15.8µM*,?,-31.9%
CCOc1ccc(C2NC(=O)C(C#N)=C(S)N2c2cccc(C)c2)cc1OC (stereo unspecified),-0.6%,0.0%,31.6µM*,?,-24.8%,1.3%
CC(=O)OCC(NC(=O)C(COCc1ccccc1)NC(=O)OC(C)(C)C)C1OC(n2ccc(=O)[nH]c2=O)C(OC(C)=O)C1OC(C)=O (stereo unspecified),0.1%,-8.3%,.,.,.,.
Cc1cnc(C(=O)Nc2ccc(F)cc2)cn1,-3.6%,8.8%,3.5%,-6.6%,2.2%,-14.9%
COc1ccc2c(c1)O[C@@H](c1cccc(C(F)(F)F)c1)[C@H](OC(=O)NS(=O)(=O)c1ccc(C)cc1)C2=O,-1.8%,4.5%,-13.4%,-2.6%,-10.5%,1.9%
COc1ccc(C(c2c(O)ccc3ccccc23)N2CCOCC2)c(OC)c1 (stereo unspecified),-0.5%,-1.0%,11.2µM*,-1.1%,-25.9%,4.8%
COC(=O)c1ccc(C(=O)Nc2ccc(N)cc2N)cc1,7.0%,-2.4%,12.6µM*,-5.9%,-27.4%,22.0%
Cc1ccccc1-n1c(=O)/c(=C\c2ccco2)s/c1=C(/C#N)C(=O)Nc1ccccc1,-9.7%,?,15.8µM*,?,-29.4%,133.1%
CCOC(=O)c1c(C)[nH]c(C2=NNC(=Nc3cccc(Cl)c3)SC2)c1C,-6.5%,-9.2%,12.6µM*,?,?,0.6%
O=C(Nc1ccc(N2CCOCC2)cc1)C1CC(=O)N(c2ccccc2)C1 (stereo unspecified),0.2%,-2.7%,4.47µM*,6.2%[2.34 µM],6.8%,11.3%
Brc1ccc(-c2ccc(/C=N/Nc3nncc(-c4ccccc4)n3)o2)cc1,2.9%,1.3%,2µM*,10.8%,-16.1%,-0.2%
Cc1nc2ccccc2c(=O)n1/N=C/c1ccc([N+](=O)[O-])o1,-4.3%,-5.9%,28.2µM*,?,?,7.3%
O=[N+]([O-])c1ccccc1S(=O)(=O)N1CCN(Cc2cc3c(cc2O)OCO3)CC1,-3.0%,-0.7%,?,?,11.2µM*[quencher],-0.9%
